Where “and” joins values, the source holds several entries; their conditions need not be identical. Identical values can stand only once. Records with an inconclusive call do not appear. Calls of active or inactive are those of the source. Unless noted, the call rests on the fitted dose curve.
Key:
[1] = qHTS for Inhibitors of the Functional Ribonucleoprotein Complex (vRNP) of Lassa (LASV) Arenavirus: LASV Primary Screen - GLuc reporter signal (AID 1347082; calls by dose curve; tested in HEK293 reporter line; further: nearly all actives have a fitted effect of over 60% in size)
[2] = qHTS for Inhibitors of the Functional Ribonucleoprotein Complex (vRNP) of Lassa (LASV) Arenavirus: Viability assay - alamar blue signal for LASV Primary Screen (AID 1347083; calls by dose curve; tested in HEK293 reporter line; further: nearly all actives have a fitted effect of over 80% in size)
[3] = qHTS for Inhibitors of the Functional Ribonucleoprotein Complex (vRNP) of Lymphocytic Choriomeningitis Arenaviruses (LCMV): Viability assay - alamar blue signal for LCMV Primary Screen (AID 1347085; calls by dose curve; tested in HEK293 reporter line; further: nearly all actives have a fitted effect of over 80% in size)
[4] = target: Nucleoprotein (Lymphocytic choriomeningitis virus (strain Armstrong)) (UniProt P09992); experiment: qHTS for Inhibitors of the Functional Ribonucleoprotein Complex (vRNP) of Lymphocytic Choriomeningitis Arenaviruses (LCMV): LCMV Primary Screen - GLuc reporter signal (AID 1347086); further: nearly all actives have a fitted effect of over 70% in size

Measured: Potency
Potency means the concentration at half of the fitted maximal effect.

Nucleoprotein (Lymphocytic choriomeningitis virus (strain Armstrong)), sequence (P09992 whole entry, looked up): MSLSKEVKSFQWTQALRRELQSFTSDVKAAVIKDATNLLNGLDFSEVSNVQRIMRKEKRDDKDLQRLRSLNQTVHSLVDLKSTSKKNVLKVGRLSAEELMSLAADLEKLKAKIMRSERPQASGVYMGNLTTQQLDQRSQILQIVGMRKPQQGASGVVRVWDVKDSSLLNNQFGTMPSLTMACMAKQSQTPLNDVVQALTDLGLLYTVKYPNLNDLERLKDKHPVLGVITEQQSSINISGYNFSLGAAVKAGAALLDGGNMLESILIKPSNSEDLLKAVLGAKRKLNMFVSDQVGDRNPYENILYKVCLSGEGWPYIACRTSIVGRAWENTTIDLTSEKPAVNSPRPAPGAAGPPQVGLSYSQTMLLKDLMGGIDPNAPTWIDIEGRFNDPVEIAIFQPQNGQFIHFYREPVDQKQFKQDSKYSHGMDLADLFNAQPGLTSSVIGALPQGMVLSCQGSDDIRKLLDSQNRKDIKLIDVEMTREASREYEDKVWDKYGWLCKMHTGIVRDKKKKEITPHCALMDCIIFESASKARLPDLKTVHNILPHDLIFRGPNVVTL

C[C@H](O)C(=O)Nc1c(I)c(C(=O)NC(CO)CO)c(I)c(C(=O)NC(CO)CO)c1I
inactive: [1] | [2] | [3] | [4]

N/C(=N\N=C\c1ccc(Cl)cc1)N/N=C/c1ccc(Cl)cc1
inactive: [1] | [2] | [3] | [4]

O=C(O)CCc1nc(-c2ccccc2)c(-c2ccccc2)o1
inactive: [1] | [2] | [3] | [4]

COc1ccc(-c2cc(C(F)F)nn2-c2ccc(S(N)(=O)=O)cc2)cc1F
inactive: [1] | [2] | [3] | [4]

Oc1c(Cl)cc(Cl)c2cccnc12
inactive: [1] | [2] | [3] | [4]

CN(C)CCN(Cc1cccs1)c1ccccn1
inactive: [1] | [2] | [3] | [4]

CCN(CC)CCOC(=O)C(Cc1cccc2ccccc12)CC1CCCO1 (stereo unspecified)
inactive: [1] | [2] | [3] | [4]

O=C1OC(OC(=O)c2cccnc2Nc2cccc(C(F)(F)F)c2)c2ccccc21 (stereo unspecified)
inactive: [1] | [2] | [3] | [4]

COC(=O)[C@H]1[C@H]2C[C@@H]3c4[nH]c5cc(OC)ccc5c4CCN3C[C@H]2C[C@@H](OC(=O)COc2ccc(OC)cc2)[C@@H]1OC
inactive: [1] | [2] | [3] | [4]

CCCCCCOC(=O)NC(=N)c1ccc(NCc2nc3cc(C(=O)N(CCC(=O)OCC)c4ccccn4)ccc3n2C)cc1
inactive: [1] | [2] | [3] | [4]

CCN(CC)CCOc1ccccc1C(=O)CCc1ccccc1
inactive: [1] | [2] | [3] | [4]

COC(=O)C1=C(C)NC(COC(N)=O)=C(C(=O)OC(C)C)C1c1cccc(Cl)c1Cl (stereo unspecified)
inactive: [1] | [2] | [3] | [4]

O=C(O)C1CCC1
inactive: [1] | [2] | [3] | [4]

COc1ccccc1OC(=O)Oc1ccccc1OC
inactive: [1] | [2] | [3] | [4]

CCOC(=O)c1ccc(NC(=O)CN2CCCCC2)cc1
inactive: [1] | [2] | [3] | [4]

O=C1OC2(c3ccc(O)cc3Oc3cc(O)ccc32)c2ccccc21
inactive: [1] | [2] | [3] | [4]

CCCCN=C(N)N=C(N)N
inactive: [1] | [2] | [3] | [4]

CCC(=O)c1ccc2c(c1)N(CCCN(C)C)c1ccccc1S2
inactive: [1] | [2] | [3] | [4]

CN(C)CCC(c1ccccc1)c1ccccn1 (stereo unspecified)
inactive: [1] | [2] | [3] | [4]

Cc1sccc1Br
inactive: [1] | [2] | [3] | [4]

OCc1cc(C(O)CNCCCCCCOCCCCc2ccccc2)ccc1O (stereo unspecified)
inactive: [1] | [2] | [3] | [4]

CC(=O)c1ccc2c(c1)N(CCCN(C)C)c1ccccc1S2
inactive: [1] | [2] | [3] | [4]

Nc1c2c(nc3c1CCC3)CCCC2
inactive: [1] | [2] | [3] | [4]

CCCc1nc(C)c2c(=O)[nH]c(-c3cc(S(=O)(=O)N4CCN(CC)CC4)ccc3OCC)nn12
inactive: [1] | [2] | [3] | [4]

CCCCC1C(=O)NC(=O)N(C2CCCCC2)C1=O (stereo unspecified)
inactive: [1] | [2] | [3] | [4]

C=CC[N+]1([C@H]2C[C@H]3[C@@H]4CC[C@H]5C[C@H](OC(C)=O)[C@@H](N6CCCCC6)C[C@]5(C)[C@H]4CC[C@]3(C)[C@H]2OC(=O)CC)CCCCC1
inactive: [1] | [2] | [3] | [4]

CC(=O)[C@@]1(O)CC[C@H]2[C@@H]3CCC4=CC(=O)CC[C@]4(C)[C@H]3CC[C@@]21C
inactive: [1] | [2] | [3] | [4]

CCCCCC(N)=O
inactive: [1] | [2] | [3] | [4]

NNC(=O)CP(=O)(c1ccccc1)c1ccccc1
inactive: [1] | [2] | [3] | [4]

CCc1oc2ccccc2c1C(=O)c1cc(Br)c(O)c(Br)c1
inactive: [1] | [2] | [3] | [4]

Cc1ccc(C(=O)Oc2ccc(C(O)CNC(C)(C)C)cc2OC(=O)c2ccc(C)cc2)cc1 (stereo unspecified)
inactive: [1] | [2] | [3] | [4]

C[C@@H]1C[C@H]2[C@@H]3C[C@H](F)C4=CC(=O)C(Cl)=C[C@]4(C)[C@@]3(F)[C@@H](O)C[C@]2(C)[C@@]1(O)C(=O)CO
inactive: [1] | [2] | [3] | [4]

COc1ccc2c(c1)c(CC(=O)OCC(=O)O)c(C)n2C(=O)c1ccc(Cl)cc1
inactive: [1] | [2] | [3] | [4]

O=C(CCN1CCN(CCO)CC1)N1c2ccccc2Sc2ccc(C(F)(F)F)cc21
inactive: [1] | [2] | [3] | [4]

CCCCOc1cc(C(=O)OCCN(CC)CC)ccc1N
inactive: [1] | [2] | [3] | [4]

N[C@H](C(=O)O)c1ccc(O)cc1
inactive: [1] | [2] | [3] | [4]

C[C@@H]1CCC[C@H](C)N1CCCC(O)(c1ccccc1)c1ccccn1 (stereo partly specified)
inactive: [1] | [2] | [3] | [4]

C[N+]1(CC2COC(c3ccccc3)(c3ccccc3)O2)CCCCC1 (stereo unspecified)
inactive: [1] | [2] | [3] | [4]

CCN(CC)CC(=O)OCC(=O)[C@@]1(O)CC[C@H]2[C@@H]3CCC4=CC(=O)CC[C@]4(C)[C@H]3[C@@H](O)C[C@@]21C
inactive: [1] | [2] | [3] | [4]

CC(=O)/C=C/C=C1/C2CCC(C2)C1(C)C (stereo unspecified)
inactive: [1] | [2] | [3] | [4]

COc1cccc(CCc2ccccc2OCC(CN(C)C)OC(=O)CCC(=O)O)c1 (stereo unspecified)
inactive: [1] | [2] | [3] | [4]

CCOc1c(N2CCOCC2)cnn(C)c1=O
inactive: [1] | [2] | [3] | [4]

CSc1ccc2c(c1)C(N1CCN(C)CC1)Cc1ccccc1S2 (stereo unspecified)
inactive: [1] | [2] | [3] | [4]

CC(=O)Nc1ccc(S(=O)(=O)Nc2ccc([N+](=O)[O-])cc2)cc1
inactive: [1] | [2] | [3] | [4]

Cc1cc(C(C)(C)C)cc(C)c1CC1=NCCN1
inactive: [1] | [2] | [3] | [4]

COc1ccccc1N1CCN(CC(O)COc2cccc3ccccc23)CC1 (stereo unspecified)
inactive: [1] | [2] | [3] | [4]

CC(COc1ccccc1)NC(C)C(O)c1ccc(O)cc1 (stereo unspecified)
inactive: [1] | [2] | [3] | [4]

Cc1ccc(CCn2c3c(c4cc(Cl)ccc42)CN(C)CC3)cn1
inactive: [1] | [2] | [3] | [4]

CC1=C(C(=O)O)N2C(=O)[C@@H](NC(=O)[C@H](N)C3=CCC=CC3)[C@H]2SC1
inactive: [1] | [2] | [3] | [4]

c1ccc(CCNc2nc(-c3ccccc3)cs2)cc1
inactive: [1] | [2] | [3] | [4]

NC1(c2ccc(-c3nc4ccn5c(=O)[nH]nc5c4cc3-c3ccccc3)cc2)CCC1
active: [1] 19.3 µM | [2] 2.73 µM and 5.62 µM | [3] 3.85 µM | [4] 3.06 µM

CC(=O)N1C[C@H](O)C[C@H]1C(=O)O
inactive: [1] | [2] | [3] | [4]

N[C@H]1CN(c2c(F)cc3c(=O)c(C(=O)O)cn(C4C[C@@H]4F)c3c2Cl)CC12CC2 (stereo partly specified)
inactive: [1] | [2] | [3] | [4]

CNC[C@H](O)c1ccc(O)c(O)c1
inactive: [1] | [2] | [3] | [4]

CCCC(=O)OC[C@@H](OC(=O)CCC)[C@@H](OC(=O)CCC)[C@H](Cn1c2nc(=O)[nH]c(=O)c-2nc2cc(C)c(C)cc21)OC(=O)CCC
inactive: [1] | [2] | [3] | [4]

CCCCNc1ccc(C(=O)OCCN(CC)CC)cc1
inactive: [1] | [2] | [3] | [4]

CC(C)(C)C(=O)OCOC(=O)C1N2C(=O)CC2S(=O)(=O)C1(C)C (stereo unspecified)
inactive: [1] | [2] | [3] | [4]

c1ccc([C@H]2CN3CCSC3=N2)cc1
inactive: [1] | [2] | [3] | [4]

O=C1c2ccccc2C(=O)C1c1ccc(Br)cc1
inactive: [1] | [2] | [3] | [4]

OCCN1CCN(CCCN2c3ccccc3C=Cc3ccccc32)CC1
inactive: [1] | [2] | [3] | [4]

CCOC(=O)c1ccc(OC(=O)CCCCCN=C(N)N)cc1
inactive: [1] | [2] | [3] | [4]

O=C(CCNNC(=O)c1ccncc1)NCc1ccccc1
inactive: [1] | [2] | [3] | [4]

CN(C)CC[C@@H](c1ccc(Cl)cc1)c1ccccn1
inactive: [1] | [2] | [3] | [4]

c1ccc2[nH]c(-c3cscn3)nc2c1
inactive: [1] | [2] | [3] | [4]

CC(=O)OCC(=O)[C@@]1(O)CC[C@H]2[C@@H]3CCC4=CC(=O)C=C[C@]4(C)[C@H]3[C@@H](O)C[C@@]21C
inactive: [1] | [2] | [3] | [4]

CC(=O)CCC(=O)O
inactive: [1] | [2] | [3] | [4]

O=C(CCN1CCN2CCCC2C1)N1c2ccccc2Sc2ccc(Cl)cc21 (stereo unspecified)
inactive: [1] | [2] | [3] | [4]

NC(N)=NC(=O)c1nc(Cl)c(N)nc1N
inactive: [1] | [2] | [3] | [4]

CN(C)CCOC1=Cc2ccccc2Sc2ccc(Cl)cc21
inactive: [1] | [2] | [3] | [4]

NS(=O)(=O)c1cc2c(cc1Cl)NC(C1CC3C=CC1C3)NS2(=O)=O (stereo unspecified)
inactive: [1] | [2] | [3] | [4]

CCOCCOC(=O)/C=C/c1ccc(OC)cc1
inactive: [1] | [2] | [3] | [4]

CCN(CC)CCNC(C(=O)OCCC(C)C)c1ccccc1 (stereo unspecified)
inactive: [1] | [2] | [3] | [4]

Cc1ccc2c(Cl)cc(Cl)c(O)c2n1
inactive: [1] | [2] | [3] | [4]

CN1CCCN(C(c2ccccc2)c2ccc(Cl)cc2)CC1 (stereo unspecified)
inactive: [1] | [2] | [3] | [4]

From PubChem BioAssay (NCATS)
